Reference: PubChem BioAssay AID1159580 (chemical genetic matrix, 2015)
The whole screen tested about 5,500 compounds, of which about 2,000 (36%) were called active. Roughly 18% stayed inconclusive and do not appear here. Cut-off read from the data, not from the text of the source: active = normalized growth mostly below about 0.91 (no sharp cut-off); inconclusive = no clear call, values can overlap the other calls; inactive = mostly above about 0.92. The list shows a part of the results.

Assay: chemical genetic growth profiling, strain panel (AID 1159580);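 note: tested at 20 µM; growth read once vehicle control cultures reached saturation at 30 °C; 1 = growth at the plate median or of vehicle wells; lower values mean less growth of the strain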
Settings: growth OD
[1] = S. cerevisiae deletion strains, locus YAL013W, strain DEP1, active compounds read low
[2] = S. cerevisiae deletion strains, locus YDR150W, strain NUM1, active compounds read low
[3] = S. cerevisiae deletion strains, locus YMR263W, strain SAP30, active compounds read low
[4] = S. cerevisiae deletion strains, locus YMR307W, strain GAS1, active compounds read low
[5] = S. cerevisiae deletion strains, locus YNL322C, strain KRE1, active compounds read low
[6] = S. cerevisiae deletion strains, locus YPL055C, strain LGE1, active compounds read low
[7] = S. cerevisiae deletion strains, locus YPL241C, strain CIN2, active compounds read low

Measured: normalized growth

COc1ccc(/C=C/C(=O)Nc2ccccc2C(=O)O)cc1OC
inactive: [1] 1.03 | S. cerevisiae deletion strains, locus YAL040C, strain CLN3, active compounds read low 0.97 | S. cerevisiae deletion strains, locus YCL061C, strain MRC1 (second series), active compounds read low 0.99 | [2] 0.994 | S. cerevisiae deletion strains, locus YDR363W, strain ESC2, active compounds read low 1.01 | S. cerevisiae deletion strains, locus YER002W, strain NOP16, active compounds read low 0.985 | [3] 0.996 | [4] 1.01 | S. cerevisiae deletion strains, locus YNL175C, strain NOP13, active compounds read low 0.979 | S. cerevisiae deletion strains, locus YNL197C, strain WHI3, active compounds read low 0.964 | S. cerevisiae deletion strains, locus YNL224C, strain SQS1, active compounds read low 0.999 | [5] 1.02 | S. cerevisiae deletion strains, locus YOR083W, strain WHI5 (second series), active compounds read low 0.964 | [6] 1.05 | [7] 0.991

CC(=O)C1=C(O)C2C3c4c[nH]c5cccc(c45)CC3C(C)(C)N2C1=O (stereo unspecified)
inactive: [1] 0.994 | S. cerevisiae deletion strains, locus YBR021W, strain FUR4, active compounds read low 0.983 | S. cerevisiae deletion strains, locus YBR229C, strain ROT2, active compounds read low 0.997 | S. cerevisiae deletion strains, locus YCL029C, strain bik1, active compounds read low 1 | S. cerevisiae deletion strains, locus YDL035C, strain GPR1, active compounds read low 1.01 | S. cerevisiae deletion strains, locus YDL074C, strain BRE1, active compounds read low 1.01 | S. cerevisiae deletion strains, locus YDL101C, strain DUN1, active compounds read low 1.01 | S. cerevisiae deletion strains, locus YDL134C, strain PPH21, active compounds read low 1 | S. cerevisiae deletion strains, locus YDL185W, strain tfp1, active compounds read low 0.995 | S. cerevisiae deletion strains, locus YDL192W, strain arf1, active compounds read low 1 | S. cerevisiae deletion strains, locus YDR101C, strain arx1, active compounds read low 0.995 | [2] 1.01 | S. cerevisiae deletion strains, locus YDR162C, strain NBP2, active compounds read low 0.993 | S. cerevisiae deletion strains, locus YDR318W, strain mcm21, active compounds read low 1.01 | S. cerevisiae deletion strains, locus YDR388W, active compounds read low 1 | S. cerevisiae deletion strains, locus YDR502C, strain sam2, active compounds read low 1.01 | S. cerevisiae deletion strains, locus YEL061C, strain CIN8, active compounds read low 0.989 | S. cerevisiae deletion strains, locus YER110C, active compounds read low 1.01 | S. cerevisiae deletion strains, locus YER155C, strain BEM2, active compounds read low 1 | S. cerevisiae deletion strains, locus YER167W, strain BCK2, active compounds read low 1.01 | S. cerevisiae deletion strains, locus YGL078C, strain dbp3, active compounds read low 1 | S. cerevisiae deletion strains, locus YGL086W, strain mad1, active compounds read low 1.01 | S. cerevisiae deletion strains, locus YGL248W, strain PDE1, active compounds read low 0.997 | S. cerevisiae deletion strains, locus YGR078C, strain PAC10, active compounds read low 0.975 | S. cerevisiae deletion strains, locus YGR135W, strain pre9, active compounds read low 0.993 | S. cerevisiae deletion strains, locus YGR229C, strain SMI1, active compounds read low 0.971 | S. cerevisiae deletion strains, locus YGR252W, strain gcn5, active compounds read low 1.04 | S. cerevisiae deletion strains, locus YHR030C, strain SLT2, active compounds read low 1.01 | S. cerevisiae deletion strains, locus YHR079C, strain IRE1 (second series), active compounds read low 1.02 | S. cerevisiae deletion strains, locus YHR094C, strain hxt1, active compounds read low 1 | S. cerevisiae deletion strains, locus YHR129C, strain ARP1, active compounds read low 1 | S. cerevisiae deletion strains, locus YHR200W, strain rpn10, active compounds read low 1.01 | S. cerevisiae deletion strains, locus YIL066C, strain RNR3, active compounds read low 1.04 | S. cerevisiae deletion strains, locus YIL073C, strain SPO22, active compounds read low 1.07 | S. cerevisiae deletion strains, locus YIL125W, strain kgd1, active compounds read low 1 | S. cerevisiae deletion strains, locus YIR030C, strain dcg1, active compounds read low 1 | S. cerevisiae deletion strains, locus YJL095W, strain BCK1, active compounds read low 1 | S. cerevisiae deletion strains, locus YJL134W, strain LCB3, active compounds read low 1.01 | S. cerevisiae deletion strains, locus YJL168C, strain set2, active compounds read low 1.01 | S. cerevisiae deletion strains, locus YJL187C, strain SWE1 (second series), active compounds read low 1.01 | S. cerevisiae deletion strains, locus YJR043C, strain POL32, active compounds read low 1.01 | S. cerevisiae deletion strains, locus YJR075W, strain HOC1, active compounds read low 1 | S. cerevisiae deletion strains, locus YKL009W, strain mrt4, active compounds read low 1.03 | S. cerevisiae deletion strains, locus YKL068W, active compounds read low 1 | S. cerevisiae deletion strains, locus YKL085W, strain MDH1 (second series), active compounds read low 0.994 | S. cerevisiae deletion strains, locus YKL085W, strain MDH1, active compounds read low 0.994 | S. cerevisiae deletion strains, locus YKL190W, strain CNB1, active compounds read low 0.99 | S. cerevisiae deletion strains, locus YKR001C, strain vps1, active compounds read low 1 | S. cerevisiae deletion strains, locus YLR039C, strain RIC1, active compounds read low 0.979 | S. cerevisiae deletion strains, locus YLR058C, strain SHM2, active compounds read low 1 | S. cerevisiae deletion strains, locus YLR102C, strain apc9, active compounds read low 1.01 | S. cerevisiae deletion strains, locus YLR262C, strain YPT6, active compounds read low 0.97 | S. cerevisiae deletion strains, locus YLR268W, strain sec22, active compounds read low 0.995 | S. cerevisiae deletion strains, locus YLR330W, strain CHS5, active compounds read low 0.992 | S. cerevisiae deletion strains, locus YLR342W, strain FKS1 (second series), active compounds read low 1.02 | S. cerevisiae deletion strains, locus YLR371W, strain rom2, active compounds read low 1.01 | S. cerevisiae deletion strains, locus YLR418C, strain cdc73, active compounds read low 0.99 | S. cerevisiae deletion strains, locus YML016C, strain PPZ1, active compounds read low 1 | S. cerevisiae deletion strains, locus YML032C, strain rad52, active compounds read low 1.01 | S. cerevisiae deletion strains, locus YML124C, strain tub3, active compounds read low 1 | S. cerevisiae deletion strains, locus YMR078C, strain ctf18, active compounds read low 1 | S. cerevisiae deletion strains, locus YMR223W, strain ubp8, active compounds read low 1.03 | [3] 1.01 | [4] 1.08 | S. cerevisiae deletion strains, locus YNL067W, strain RPL9B, active compounds read low 1 | S. cerevisiae deletion strains, locus YNL128W, strain TEP1, active compounds read low 0.998 | S. cerevisiae deletion strains, locus YNL153C, strain GIM3, active compounds read low 0.999 | S. cerevisiae deletion strains, locus YNL233W, strain BNI4, active compounds read low 1.01 | S. cerevisiae deletion strains, locus YNL250W, strain rad50, active compounds read low 1.01 | S. cerevisiae deletion strains, locus YNL271C, strain bni1, active compounds read low 1.01 | S. cerevisiae deletion strains, locus YNL298W, strain CLA4, active compounds read low 0.998 | S. cerevisiae deletion strains, locus YNL307C, strain MCK1, active compounds read low 1.02 | [5] 1 | S. cerevisiae deletion strains, locus YNR052C, strain pop2, active compounds read low 1.01 | S. cerevisiae deletion strains, locus YOL006C, strain TOP1, active compounds read low 1.06 | S. cerevisiae deletion strains, locus YOL012C, strain htz1 0.841 | S. cerevisiae deletion strains, locus YOL147C, strain pex11, active compounds read low 1.01 | S. cerevisiae deletion strains, locus YOR061W, strain CKA2, active compounds read low 1 | S. cerevisiae deletion strains, locus YOR069W, strain VPS5, active compounds read low 0.993 | S. cerevisiae deletion strains, locus YOR136W, strain idh2, active compounds read low 1.01 | S. cerevisiae deletion strains, locus YOR144C, strain elg1, active compounds read low 1 | S. cerevisiae deletion strains, locus YOR184W, strain ser1, active compounds read low 1.03 | S. cerevisiae deletion strains, locus YOR316C, strain cot1, active compounds read low 1 | [6] 0.976 | [7] 1.05 | S. cerevisiae deletion strains, locus YPR119W, strain clb2, active compounds read low 1 | S. cerevisiae deletion strains, locus YPR141C, strain kar3, active compounds read low 1 | S. cerevisiae deletion strains, locus YPR163C, strain tif3, active compounds read low 1 | S. cerevisiae deletion strains, locus YPR167C, strain met16, active compounds read low 1.01 | S. cerevisiae deletion strains, strain wtn01, active compounds read low 0.995 | S. cerevisiae strains, strain wild type, active compounds read low 0.971
